This is an account of results in the supplement of paper PMC11732987, “Enantioselective OTUD7B fragment discovery through chemoproteomics screening and high-throughput optimisation” (Communications Chemistry, 2025).

Common to all, as to test: log2 ratio of Biotin-Ahx-Ub-VS probe labelling (fragment/DMSO); higher = less target engagement (more negative = stronger competition), active = hit call of the paper (q ≤ 0.05, log2 ratio ≤ -1)
Settings in all cases: compound concentration: 200 uM; treatment time: 3 h

Assay [1] deals with T1, USP42 (UniProt Q9H9J4).
T1 sequence (whole entry): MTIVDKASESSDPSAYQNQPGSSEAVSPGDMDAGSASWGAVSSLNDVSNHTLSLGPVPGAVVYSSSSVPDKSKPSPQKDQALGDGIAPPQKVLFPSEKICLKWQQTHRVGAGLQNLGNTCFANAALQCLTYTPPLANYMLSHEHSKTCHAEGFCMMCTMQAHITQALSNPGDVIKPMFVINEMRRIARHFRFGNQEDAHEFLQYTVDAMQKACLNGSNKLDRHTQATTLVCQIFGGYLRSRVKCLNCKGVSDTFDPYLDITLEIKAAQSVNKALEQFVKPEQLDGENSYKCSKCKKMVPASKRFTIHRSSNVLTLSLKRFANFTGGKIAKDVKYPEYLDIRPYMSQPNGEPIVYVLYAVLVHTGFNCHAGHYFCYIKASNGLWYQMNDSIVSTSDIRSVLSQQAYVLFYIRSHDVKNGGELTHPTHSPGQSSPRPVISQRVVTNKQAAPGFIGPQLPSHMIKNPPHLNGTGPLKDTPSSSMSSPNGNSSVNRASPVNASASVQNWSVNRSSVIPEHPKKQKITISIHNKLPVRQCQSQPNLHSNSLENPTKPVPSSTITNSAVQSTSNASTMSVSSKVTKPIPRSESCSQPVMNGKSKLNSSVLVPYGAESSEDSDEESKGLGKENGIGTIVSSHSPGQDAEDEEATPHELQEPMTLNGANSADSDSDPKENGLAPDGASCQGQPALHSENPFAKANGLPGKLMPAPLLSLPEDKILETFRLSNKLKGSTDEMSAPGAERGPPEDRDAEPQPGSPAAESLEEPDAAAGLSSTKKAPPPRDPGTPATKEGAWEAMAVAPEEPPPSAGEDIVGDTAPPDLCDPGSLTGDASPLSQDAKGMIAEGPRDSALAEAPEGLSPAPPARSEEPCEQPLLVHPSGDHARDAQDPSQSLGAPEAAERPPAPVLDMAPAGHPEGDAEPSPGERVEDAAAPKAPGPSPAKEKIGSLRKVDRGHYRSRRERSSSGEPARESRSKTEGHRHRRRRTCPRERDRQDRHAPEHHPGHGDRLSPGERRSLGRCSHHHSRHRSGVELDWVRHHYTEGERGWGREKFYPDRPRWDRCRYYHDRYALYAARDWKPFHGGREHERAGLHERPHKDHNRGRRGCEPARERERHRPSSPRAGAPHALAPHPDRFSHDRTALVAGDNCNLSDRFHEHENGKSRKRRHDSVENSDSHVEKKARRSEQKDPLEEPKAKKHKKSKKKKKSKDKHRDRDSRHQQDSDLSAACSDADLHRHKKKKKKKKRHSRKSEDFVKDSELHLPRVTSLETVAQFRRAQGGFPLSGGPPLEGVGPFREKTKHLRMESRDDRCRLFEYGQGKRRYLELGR
In short, it runs like this: (§1)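 Labelled DUBs from HEK293T lysate were NeutrAvidin-enriched, digested with LysC and trypsin, and run by diaPASEF LC-MS/MS. Before that, each 495 µg sample in Tris/CHAPS/IGEPAL buffer with protease inhibitors was treated in triplicate with fragment at 200 µM or vehicle for 3 h, then with Biotin-Ahx-Ub-VS at 0.5 µM final for 1 h. Values are average log2 ratios of fragment over vehicle by unpaired t-test, based on global-median-normalised Spectronaut label-free quantities from proteins with ≥2 unique peptides.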

Assay [2] addresses USP46 (UniProt P62068). In short, it runs like this:
as §1

Assay [3] has as its target T2, USP47 (UniProt Q96K76).
T2 sequence (whole entry): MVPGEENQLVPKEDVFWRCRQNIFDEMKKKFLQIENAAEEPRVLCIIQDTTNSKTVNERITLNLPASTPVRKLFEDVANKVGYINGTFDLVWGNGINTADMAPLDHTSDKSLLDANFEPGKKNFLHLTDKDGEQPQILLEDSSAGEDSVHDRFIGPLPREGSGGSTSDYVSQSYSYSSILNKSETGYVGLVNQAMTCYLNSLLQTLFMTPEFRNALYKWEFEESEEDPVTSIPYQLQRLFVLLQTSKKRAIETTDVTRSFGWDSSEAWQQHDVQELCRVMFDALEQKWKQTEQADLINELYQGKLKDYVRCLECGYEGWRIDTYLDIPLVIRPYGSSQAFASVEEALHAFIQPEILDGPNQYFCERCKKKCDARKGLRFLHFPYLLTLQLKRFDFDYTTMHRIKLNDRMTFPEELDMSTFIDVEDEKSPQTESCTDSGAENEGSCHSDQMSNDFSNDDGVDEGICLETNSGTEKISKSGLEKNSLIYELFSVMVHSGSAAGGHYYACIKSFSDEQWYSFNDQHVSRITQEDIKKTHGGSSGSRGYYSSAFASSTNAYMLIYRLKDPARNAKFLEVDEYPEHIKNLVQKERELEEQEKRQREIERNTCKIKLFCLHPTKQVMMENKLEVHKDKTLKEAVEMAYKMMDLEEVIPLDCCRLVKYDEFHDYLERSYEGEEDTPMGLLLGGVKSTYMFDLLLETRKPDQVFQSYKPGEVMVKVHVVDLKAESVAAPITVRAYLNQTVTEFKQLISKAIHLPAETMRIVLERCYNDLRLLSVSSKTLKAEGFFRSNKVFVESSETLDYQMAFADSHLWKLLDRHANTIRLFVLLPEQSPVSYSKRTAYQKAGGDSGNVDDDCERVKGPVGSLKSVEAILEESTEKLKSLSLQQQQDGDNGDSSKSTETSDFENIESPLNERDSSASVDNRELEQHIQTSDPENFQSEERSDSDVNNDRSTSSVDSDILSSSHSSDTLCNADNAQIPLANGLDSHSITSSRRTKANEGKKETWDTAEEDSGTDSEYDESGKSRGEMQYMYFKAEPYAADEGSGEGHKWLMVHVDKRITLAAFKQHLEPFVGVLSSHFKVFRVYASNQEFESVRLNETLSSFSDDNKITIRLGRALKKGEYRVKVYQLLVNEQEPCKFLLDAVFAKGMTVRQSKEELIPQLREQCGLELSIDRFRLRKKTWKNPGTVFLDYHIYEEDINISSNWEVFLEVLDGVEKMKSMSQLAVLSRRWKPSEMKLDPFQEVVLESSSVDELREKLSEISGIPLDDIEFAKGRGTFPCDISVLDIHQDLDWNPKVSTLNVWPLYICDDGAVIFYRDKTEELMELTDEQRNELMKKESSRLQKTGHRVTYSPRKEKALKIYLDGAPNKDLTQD
In short, it runs like this: as §1

In assay [4] the target is T3, USP48 (UniProt Q86UV5).
T3 sequence (whole entry): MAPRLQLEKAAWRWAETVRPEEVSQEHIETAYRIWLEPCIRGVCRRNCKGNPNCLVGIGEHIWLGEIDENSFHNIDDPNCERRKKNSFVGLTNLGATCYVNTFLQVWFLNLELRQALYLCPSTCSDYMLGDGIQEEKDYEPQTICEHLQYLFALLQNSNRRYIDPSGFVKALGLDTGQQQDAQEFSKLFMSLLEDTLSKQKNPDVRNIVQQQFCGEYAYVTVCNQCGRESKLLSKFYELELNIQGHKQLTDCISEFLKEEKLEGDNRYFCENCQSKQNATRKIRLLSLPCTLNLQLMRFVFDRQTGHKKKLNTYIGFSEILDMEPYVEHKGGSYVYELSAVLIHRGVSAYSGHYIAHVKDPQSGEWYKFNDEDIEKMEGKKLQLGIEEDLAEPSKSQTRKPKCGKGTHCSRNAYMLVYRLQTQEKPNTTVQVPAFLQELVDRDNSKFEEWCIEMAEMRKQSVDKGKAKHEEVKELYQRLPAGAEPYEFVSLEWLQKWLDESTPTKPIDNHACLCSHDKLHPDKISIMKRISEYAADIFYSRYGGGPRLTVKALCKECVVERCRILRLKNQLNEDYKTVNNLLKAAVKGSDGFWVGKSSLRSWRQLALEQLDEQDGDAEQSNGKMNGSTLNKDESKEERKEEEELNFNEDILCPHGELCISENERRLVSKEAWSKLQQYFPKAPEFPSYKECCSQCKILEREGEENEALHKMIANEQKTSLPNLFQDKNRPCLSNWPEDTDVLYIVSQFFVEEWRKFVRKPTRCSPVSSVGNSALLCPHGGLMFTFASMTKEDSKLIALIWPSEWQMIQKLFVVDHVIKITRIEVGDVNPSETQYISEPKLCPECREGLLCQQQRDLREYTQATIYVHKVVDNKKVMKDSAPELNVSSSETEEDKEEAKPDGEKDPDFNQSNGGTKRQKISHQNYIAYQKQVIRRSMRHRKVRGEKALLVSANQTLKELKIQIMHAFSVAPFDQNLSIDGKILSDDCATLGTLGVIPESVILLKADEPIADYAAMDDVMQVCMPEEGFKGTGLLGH
An outline of the steps:
as §1

The target of assay [5] is T4, USP5 (UniProt P45974).
T4 sequence (whole entry): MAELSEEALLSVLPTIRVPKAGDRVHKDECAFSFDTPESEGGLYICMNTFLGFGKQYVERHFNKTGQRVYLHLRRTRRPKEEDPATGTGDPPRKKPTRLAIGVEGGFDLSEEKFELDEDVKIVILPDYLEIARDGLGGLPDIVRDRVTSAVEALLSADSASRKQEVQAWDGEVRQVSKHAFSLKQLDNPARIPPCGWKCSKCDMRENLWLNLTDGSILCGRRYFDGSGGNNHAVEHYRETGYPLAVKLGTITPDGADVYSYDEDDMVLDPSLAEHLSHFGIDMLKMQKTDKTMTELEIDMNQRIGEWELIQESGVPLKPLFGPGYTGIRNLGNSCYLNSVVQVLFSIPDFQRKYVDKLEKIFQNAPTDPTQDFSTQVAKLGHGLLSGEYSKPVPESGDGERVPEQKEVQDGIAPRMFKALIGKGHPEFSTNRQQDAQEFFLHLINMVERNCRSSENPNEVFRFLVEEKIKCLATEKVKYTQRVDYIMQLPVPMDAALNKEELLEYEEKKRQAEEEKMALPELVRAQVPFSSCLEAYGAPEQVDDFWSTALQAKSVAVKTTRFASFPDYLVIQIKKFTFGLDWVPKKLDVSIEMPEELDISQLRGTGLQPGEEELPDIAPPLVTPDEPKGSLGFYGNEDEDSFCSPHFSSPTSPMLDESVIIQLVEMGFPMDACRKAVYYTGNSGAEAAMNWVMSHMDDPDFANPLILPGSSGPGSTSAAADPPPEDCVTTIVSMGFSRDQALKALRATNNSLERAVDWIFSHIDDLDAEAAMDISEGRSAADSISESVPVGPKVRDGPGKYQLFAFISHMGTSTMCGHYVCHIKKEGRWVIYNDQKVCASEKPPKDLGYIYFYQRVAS
In short, it runs like this:
as §1

The target of assay [6] is USP54 (UniProt Q70EL1). An outline of the steps: as §1
In assay [7] the target is USP7 (UniProt Q93009). In short, it runs like this:
as §1

The target in assay [8] is T5, USP8 (UniProt P40818).
T5 sequence (whole entry): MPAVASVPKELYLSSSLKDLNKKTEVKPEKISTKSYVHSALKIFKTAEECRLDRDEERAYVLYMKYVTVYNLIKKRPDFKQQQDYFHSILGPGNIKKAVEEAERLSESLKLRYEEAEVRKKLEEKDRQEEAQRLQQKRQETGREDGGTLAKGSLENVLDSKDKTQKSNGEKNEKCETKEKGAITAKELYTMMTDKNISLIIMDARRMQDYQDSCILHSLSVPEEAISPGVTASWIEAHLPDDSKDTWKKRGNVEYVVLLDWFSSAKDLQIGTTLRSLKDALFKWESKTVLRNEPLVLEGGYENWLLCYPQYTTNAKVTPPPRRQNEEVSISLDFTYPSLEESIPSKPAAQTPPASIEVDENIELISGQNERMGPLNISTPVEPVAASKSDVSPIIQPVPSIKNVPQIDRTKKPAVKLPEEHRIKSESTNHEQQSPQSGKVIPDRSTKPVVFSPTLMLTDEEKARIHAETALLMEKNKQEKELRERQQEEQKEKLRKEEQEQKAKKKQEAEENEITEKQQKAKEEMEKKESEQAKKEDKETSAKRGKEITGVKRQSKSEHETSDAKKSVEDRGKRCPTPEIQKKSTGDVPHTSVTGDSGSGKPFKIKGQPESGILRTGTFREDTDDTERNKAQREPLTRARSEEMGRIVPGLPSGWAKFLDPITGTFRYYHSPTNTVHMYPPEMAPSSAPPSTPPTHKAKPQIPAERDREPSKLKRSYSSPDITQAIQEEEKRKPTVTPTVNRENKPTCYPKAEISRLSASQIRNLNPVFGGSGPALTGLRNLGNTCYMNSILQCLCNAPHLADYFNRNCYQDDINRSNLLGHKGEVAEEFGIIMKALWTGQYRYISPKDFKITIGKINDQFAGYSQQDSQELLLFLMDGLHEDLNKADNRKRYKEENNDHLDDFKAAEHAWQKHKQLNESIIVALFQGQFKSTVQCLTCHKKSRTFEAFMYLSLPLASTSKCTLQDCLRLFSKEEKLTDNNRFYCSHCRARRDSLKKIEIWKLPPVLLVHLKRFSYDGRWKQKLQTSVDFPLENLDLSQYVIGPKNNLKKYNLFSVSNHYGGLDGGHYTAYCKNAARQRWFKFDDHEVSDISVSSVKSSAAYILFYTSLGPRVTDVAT
In short, it runs like this: as §1

The target of assay [9] is USP9X (UniProt Q93008). An outline of the steps: as §1
For assay [10], the target named is UniProt O00487. In short, it runs like this:
as §1

Values without a mark were called inactive.

Chain of USP9X (Q93008 whole entry): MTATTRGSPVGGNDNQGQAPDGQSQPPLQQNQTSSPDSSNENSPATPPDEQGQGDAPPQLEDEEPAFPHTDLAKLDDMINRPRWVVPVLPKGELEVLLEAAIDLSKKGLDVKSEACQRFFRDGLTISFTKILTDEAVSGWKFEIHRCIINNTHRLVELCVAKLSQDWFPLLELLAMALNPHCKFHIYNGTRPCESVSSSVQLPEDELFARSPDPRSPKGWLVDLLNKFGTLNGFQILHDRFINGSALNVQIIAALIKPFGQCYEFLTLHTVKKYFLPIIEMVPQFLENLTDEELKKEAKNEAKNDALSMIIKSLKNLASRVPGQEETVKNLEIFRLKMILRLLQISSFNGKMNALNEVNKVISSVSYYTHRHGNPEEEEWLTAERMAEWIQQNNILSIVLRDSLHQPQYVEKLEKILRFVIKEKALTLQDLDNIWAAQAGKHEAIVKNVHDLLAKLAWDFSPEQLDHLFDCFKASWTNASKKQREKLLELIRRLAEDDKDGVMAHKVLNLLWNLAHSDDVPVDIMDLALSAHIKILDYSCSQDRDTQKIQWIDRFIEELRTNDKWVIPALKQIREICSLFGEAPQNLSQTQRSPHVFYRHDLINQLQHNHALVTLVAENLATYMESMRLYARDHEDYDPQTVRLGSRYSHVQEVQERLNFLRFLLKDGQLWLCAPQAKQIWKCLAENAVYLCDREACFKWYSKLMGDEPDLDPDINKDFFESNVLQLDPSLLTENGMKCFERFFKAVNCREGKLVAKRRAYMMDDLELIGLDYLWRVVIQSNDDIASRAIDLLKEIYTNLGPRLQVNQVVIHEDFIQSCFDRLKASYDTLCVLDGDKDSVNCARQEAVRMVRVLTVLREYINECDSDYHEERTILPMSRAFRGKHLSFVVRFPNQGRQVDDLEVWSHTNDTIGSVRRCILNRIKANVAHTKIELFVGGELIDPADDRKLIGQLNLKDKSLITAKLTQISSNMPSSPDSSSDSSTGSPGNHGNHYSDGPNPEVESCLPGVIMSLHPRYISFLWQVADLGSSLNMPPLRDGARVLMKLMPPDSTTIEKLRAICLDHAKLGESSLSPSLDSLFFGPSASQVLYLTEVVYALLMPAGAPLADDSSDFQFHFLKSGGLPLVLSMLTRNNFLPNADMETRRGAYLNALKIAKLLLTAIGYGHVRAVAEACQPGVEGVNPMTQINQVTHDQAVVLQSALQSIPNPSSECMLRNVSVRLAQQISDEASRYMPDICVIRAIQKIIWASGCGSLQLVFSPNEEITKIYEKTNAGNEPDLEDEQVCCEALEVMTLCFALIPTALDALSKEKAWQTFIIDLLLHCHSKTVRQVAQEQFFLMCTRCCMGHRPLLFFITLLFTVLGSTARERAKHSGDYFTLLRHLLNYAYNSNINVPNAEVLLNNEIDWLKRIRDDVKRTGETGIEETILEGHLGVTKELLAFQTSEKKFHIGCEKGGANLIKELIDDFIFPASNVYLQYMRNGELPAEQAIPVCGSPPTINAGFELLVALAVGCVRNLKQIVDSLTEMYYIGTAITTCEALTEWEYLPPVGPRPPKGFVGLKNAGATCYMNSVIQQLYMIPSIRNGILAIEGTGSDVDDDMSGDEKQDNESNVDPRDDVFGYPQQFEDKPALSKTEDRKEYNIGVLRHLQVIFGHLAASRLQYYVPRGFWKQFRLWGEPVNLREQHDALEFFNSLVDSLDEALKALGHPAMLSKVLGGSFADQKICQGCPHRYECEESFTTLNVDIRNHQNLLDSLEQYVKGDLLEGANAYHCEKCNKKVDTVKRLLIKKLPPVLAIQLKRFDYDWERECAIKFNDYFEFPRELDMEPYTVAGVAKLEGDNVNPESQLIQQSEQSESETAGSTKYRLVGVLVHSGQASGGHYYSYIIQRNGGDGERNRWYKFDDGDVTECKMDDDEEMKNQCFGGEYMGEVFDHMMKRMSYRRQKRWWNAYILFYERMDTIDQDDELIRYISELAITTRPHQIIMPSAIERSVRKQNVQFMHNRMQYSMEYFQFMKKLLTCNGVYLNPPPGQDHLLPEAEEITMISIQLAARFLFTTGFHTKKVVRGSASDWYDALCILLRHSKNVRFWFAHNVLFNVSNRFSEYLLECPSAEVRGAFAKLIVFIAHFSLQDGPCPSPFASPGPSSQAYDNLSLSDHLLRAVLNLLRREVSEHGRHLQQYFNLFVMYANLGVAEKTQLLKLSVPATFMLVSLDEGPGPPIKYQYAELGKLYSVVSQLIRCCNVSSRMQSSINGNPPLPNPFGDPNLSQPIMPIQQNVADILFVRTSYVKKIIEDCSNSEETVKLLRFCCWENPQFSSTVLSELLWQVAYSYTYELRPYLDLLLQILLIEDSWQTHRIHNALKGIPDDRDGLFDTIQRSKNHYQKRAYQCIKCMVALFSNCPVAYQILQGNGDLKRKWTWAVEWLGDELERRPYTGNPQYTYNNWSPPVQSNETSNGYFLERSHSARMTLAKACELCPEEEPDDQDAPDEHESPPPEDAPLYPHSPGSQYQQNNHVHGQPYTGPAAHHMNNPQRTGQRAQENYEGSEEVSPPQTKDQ
Chain of UniProt O00487 (O00487 whole entry): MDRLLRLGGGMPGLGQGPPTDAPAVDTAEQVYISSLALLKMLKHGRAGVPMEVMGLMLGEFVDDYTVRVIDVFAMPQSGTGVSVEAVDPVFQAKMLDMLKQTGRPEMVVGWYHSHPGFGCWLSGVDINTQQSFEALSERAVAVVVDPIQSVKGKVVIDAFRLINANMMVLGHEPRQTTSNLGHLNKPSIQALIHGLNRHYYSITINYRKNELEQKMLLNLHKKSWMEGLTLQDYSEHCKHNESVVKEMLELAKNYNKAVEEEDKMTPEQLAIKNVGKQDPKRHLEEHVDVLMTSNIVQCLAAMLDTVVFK
Chain of USP7 (Q93009 whole entry, looked up): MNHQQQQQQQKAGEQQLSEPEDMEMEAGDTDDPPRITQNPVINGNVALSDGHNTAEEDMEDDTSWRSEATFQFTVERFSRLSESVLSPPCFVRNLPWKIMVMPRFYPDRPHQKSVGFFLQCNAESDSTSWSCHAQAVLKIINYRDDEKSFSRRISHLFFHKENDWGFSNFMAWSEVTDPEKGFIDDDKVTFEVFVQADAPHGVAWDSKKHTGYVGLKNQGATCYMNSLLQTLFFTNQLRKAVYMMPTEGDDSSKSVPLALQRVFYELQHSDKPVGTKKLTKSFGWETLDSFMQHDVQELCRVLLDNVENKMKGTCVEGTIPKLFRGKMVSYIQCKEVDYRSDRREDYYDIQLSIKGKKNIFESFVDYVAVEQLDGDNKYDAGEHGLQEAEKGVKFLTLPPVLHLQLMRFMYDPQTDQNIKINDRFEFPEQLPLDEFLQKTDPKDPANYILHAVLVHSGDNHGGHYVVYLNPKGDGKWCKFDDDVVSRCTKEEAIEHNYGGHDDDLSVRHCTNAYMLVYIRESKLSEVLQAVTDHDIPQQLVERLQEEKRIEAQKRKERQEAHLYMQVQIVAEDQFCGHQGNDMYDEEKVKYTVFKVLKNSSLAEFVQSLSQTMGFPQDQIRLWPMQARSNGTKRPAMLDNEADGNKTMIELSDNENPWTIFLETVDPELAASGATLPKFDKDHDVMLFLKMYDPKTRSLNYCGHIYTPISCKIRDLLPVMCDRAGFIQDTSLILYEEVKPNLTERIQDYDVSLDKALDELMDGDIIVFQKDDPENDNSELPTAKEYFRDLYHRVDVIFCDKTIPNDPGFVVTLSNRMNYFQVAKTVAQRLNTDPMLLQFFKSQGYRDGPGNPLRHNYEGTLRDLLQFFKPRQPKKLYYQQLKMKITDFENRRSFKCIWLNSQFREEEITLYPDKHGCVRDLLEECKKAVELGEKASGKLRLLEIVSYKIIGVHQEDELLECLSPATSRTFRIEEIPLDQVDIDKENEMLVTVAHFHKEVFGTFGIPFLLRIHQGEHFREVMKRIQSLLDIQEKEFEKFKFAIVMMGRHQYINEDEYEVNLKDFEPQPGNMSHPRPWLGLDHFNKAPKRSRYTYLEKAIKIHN
Chain of USP46 (P62068 whole entry): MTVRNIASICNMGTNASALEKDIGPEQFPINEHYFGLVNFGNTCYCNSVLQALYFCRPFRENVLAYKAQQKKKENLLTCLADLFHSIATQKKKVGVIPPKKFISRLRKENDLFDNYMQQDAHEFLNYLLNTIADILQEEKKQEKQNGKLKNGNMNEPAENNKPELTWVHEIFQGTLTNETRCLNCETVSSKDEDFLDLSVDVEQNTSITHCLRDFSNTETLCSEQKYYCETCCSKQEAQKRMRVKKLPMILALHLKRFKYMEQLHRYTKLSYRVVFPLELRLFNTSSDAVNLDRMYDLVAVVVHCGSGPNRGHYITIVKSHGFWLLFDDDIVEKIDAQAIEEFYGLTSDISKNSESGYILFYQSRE

Regarding `O=C(CCl)N1CCC(c2ccn[nH]2)C1` (stereo not given), the “log2 ratio of Biotin-Ahx-Ub-VS probe labelling” value (“log2 ratio” below) was -0.237 in assay [1]; -0.0632 in [2]; -0.0366 in [3]; -0.675 in [4]; -0.0093 in assay [5]; -0.0323 in assay [6]. The “log2 ratio” value in assay [7] was -0.384; in [8], -0.487; in assay [9], -0.391; in assay [10], 0.0518.

As to `CCN(Cc1ccc(C#N)cc1F)C(=O)CCl`, the “log2 ratio” value was -0.249 in [1]; -0.114 in [2]; -0.791 in assay [3]; -1.26 (active) in assay [4]; 0.258 in assay [5]; 0.521 in [6]. In addition, the “log2 ratio” value in assay [7] was -1.26 (active); in assay [8] it was -0.229; in assay [9], -0.229; in assay [10], -0.0587.
